# Laboratory results reported in PubChem BioAssay (Tox21).
# Values joined by “and” are separate entries in the source; they are usually repeats but may differ in a detail not shown here. Equal values may be shown once. Inconclusive results are not listed. Active and inactive are the calls of the source. The call rests on the fitted dose curve.
# Assay: Nuclear factor erythroid 2-related factor 2/antioxidant responsive element (Nrf2/ARE) small molecule agonists: luciferase reporter gene qHTS assay in human keratinocytes (AID 1919969); further: nearly all actives have a fitted effect of over 35% in size
# Conditions: KeratinoSens HaCaT ARE-luciferase, luminescence, 24 h; series mostly up to 92.4 µM; activity, positive = activation: at the top concentration
# Text: National Center for Advancing Translational Sciences [NCATS]
# Division of Preclinical Innovation [DPI]
# U.S. Environmental Protection Agency [EPA]
# National Institutes of Environmental Health Sciences [NIEHS]
# National Toxicology Program [NTP]
# U.S. Food and Drug Administration [FDA]
# Oxidative stress has been implicated in the pathogenesis of a variety of diseases ranging from cancer to neurodegeneration. The antioxidant response element (ARE) signaling pathway plays an important role in the amelioration of oxidative stress. The KeratinoSens (Givaudan, Switzerland) is an in vitro test method which quantifies luciferase induction as a measure of activation of Keap1-Nrf2-antioxidationt/electrophile response element (ARE) dependant pathway in HaCaT human keratinocytes stably transfected with a selectable plasmid. The KeratinoSens assay is a cell-based assay with a reporter cell line to detect potential skin sensitizers by their ability to induce the Nrf2/ARE-response. The activation of the report gene under culture conditions can be detected by ONE-Glo Luciferase Assay System (Promega, Madison, WI). This cell line has been used to screen the Tox21 10K compound library to identify agonists that induce oxidative stress. The cytotoxicity of the Tox21 compound library against the KS-ARE cell line was tested in parallel by measuring the cell viability using CellTiter- Fluor assay system (Promega, Madison, WI) in the same wells.
# HaCaT derived cell line KeratinoSens were dispensed at 1,500 cells/5uL/well in 1536-well white wall/solid bottom plates using a Multidrop Combi (ThermoFisher Scientific, Waltham, MA) dispenser. After the assay plates were incubated at 37 C/5% CO2 for 5 h, 23 nL of compounds dissolved in DMSO, positive controls or DMSO only was transferred to the assay plate by a pintool workstation (Kalypsys, San Diego, CA). The plates were incubated at 37 C/5% CO2 for 23 h, followed by addition of 1uL/well of CellTiter-Fluor reagent into the assay plates using a Flying Reagent Dispenser (Aurora Discovery, San Diego, CA) for cell viability readout that measures cytotoxicity. After 1 h incubation at 37 C/5% CO2 the fluorescence intensity was measured using a ViewLux (PerkinElmer, Shelton, CT) plate reader. Then 4uL/well of One-Glo were added using a Flying Reagent Dispenser. After the plates were incubated at room temperature for 30 min, the luminescence intensity in the assay plates was measured using ViewLux plate reader.
# On the % scale 0 is the no-effect control and ±100 the full control effect; potency means the concentration at half of the fitted maximal effect.
SMILES,"activity, positive = activation",Potency
O=C(O)/C=C/c1ccc(O)c(O)c1,6.64% (inactive),
CNCc1ccc(NC(=O)c2c[nH]c3c2C(=O)CCC3)cc1,22.2% (inactive),
CCCCCCCCC(CO)CCCCCC (stereo not given),-0.155% (inactive),
CCCc1ccccc1O,4.71% (inactive),
O=C1CCCN1C1CCCCC1,-9.35% (inactive),
CCC[Si](OC)(OC)OC,-13.9% (inactive),
O=C(/C=C/c1ccccc1)NCCO,6.14% [at 42.5 µM] (inactive),
O=C1OC(=O)c2c(Br)c(Br)c(Br)c(Br)c21,-0.573% (inactive),
N[C@@H]1CONC1=O,6.51% [at 42.5 µM] (inactive),
c1ccc(CN(Cc2ccccc2)Cc2ccccc2)cc1,,54.4 µM (active)
COC(=O)C1=C(C)NC(C)=C(C(=O)OC(C)C)C1c1cccc2nonc12 (stereo not given),-10.5% [at 42.5 µM] (inactive),
CCCCCC1Nc2cc(C(F)(F)F)c(S(N)(=O)=O)cc2S(=O)(=O)N1 (stereo not given),0.137% [at 42.5 µM] (inactive),
S=C(S)NCCNC(=S)S,23.9% (inactive),
CC(C)(C)Cl,-7.5% (inactive),
C#Cc1cccc(Nc2ncnc3cc(OCCOC)c(OCCOC)cc23)c1,-21.2% [at 42.5 µM] (inactive),
CC1(CN2CCC(n3c(=O)[nH]c4ccccc43)CC2)OCc2ccccc2-n2cccc21 (stereo not given),-43.8% [at 42.5 µM] (inactive),
C/C=C1/C(=O)C[C@H]2[C@@H]3CCC4=CC(=O)CC[C@]4(C)[C@H]3CC[C@]12C,,68.4 µM (active)
CC(NCCC(c1ccccc1)c1ccccc1)c1ccccc1 (stereo not given),-35.8% [at 42.5 µM] (inactive),
C=C(C)c1cccc(C(=C)C)c1,1.59% (inactive),
CCn1c(=O)c2c(nc(/C=C/c3ccc(OC)c(OC)c3)n2C)n(CC)c1=O,-9.14% [at 42.5 µM] (inactive),

SMILES,"activity, positive = activation",Potency
CCSCC,,72.5 µM (active)
C1COCO1,-0.449% (inactive),
Cc1[nH]c(C)c(Cl)c(=O)c1Cl,3.75% [at 19 µM] (inactive),
COc1cc(S(=O)(=O)Nc2ccccc2)c(OC)cc1N,-11.4% (inactive),
O=C1Cc2ccccc2N1c1c(Cl)cccc1Cl,4.14% (inactive),
CCC(C(=O)NC(=O)NC(C)=O)c1ccccc1 (stereo not given),1.97% [at 42.5 µM] (inactive),
CCC(=O)OCCOc1ccccc1,-0.264% (inactive),
CCN(C(=O)N(CC)c1ccccc1)c1ccccc1,-8.05% (inactive),
NCCc1ccn[nH]1,-5.5% [at 42.5 µM] (inactive),
c1ccccc1,4.34% (inactive),
COC(=O)c1nc(Cl)c(Cl)nc1N,,5.96 µM (active)
CCCC1C(CC)=CC(CC)=CN1c1ccccc1 (stereo not given),,61.1 µM (active)
Cc1oc(=O)oc1CN1CCN(c2cc3c(cc2F)c(=O)c(C(=O)O)c2n3C(C)S2)CC1 (stereo not given),-4.72% [at 42.5 µM] (inactive),
CCOC(=O)[C@H](CCc1ccccc1)N[C@H]1CCc2ccccc2N(CC(=O)O)C1=O,-1.69% [at 42.5 µM] (inactive),
CCCCC/C=C\C/C=C\CCCCCCCC(=O)NC(C)c1ccccc1 (stereo not given),3.49% [at 42.5 µM] (inactive),
C1CN(SSN2CCOCC2)CCO1,,13.5 µM (active) and 68.6 µM (active)
CCC1(c2cnc[nH]2)Cc2ccccc2C1,-8.23% [at 42.5 µM] (inactive),
O=CN(CCO)CCO,-3.88% (inactive),
O=C1NC(=O)c2cccc3cccc1c23,0.141% (inactive),
CCN[C@H]1C[C@H](C)S(=O)(=O)c2sc(S(N)(=O)=O)cc21,0.712% [at 42.5 µM] (inactive),
